Assay outcomes as filed in PubChem.
The entries come from a sample that favours hits as a whole.
FH mod – Identification of activators of human fumarate hydratase by quantitative high-throughput screening | FH coupled MDH/diaphorase resazurin fluorescence, 15 min | Potency, µM (top dose mostly 79.9 µM), usual class: inhibitors | 0.22% of 54,000 active; also: the screen sought activators but most active calls are inhibition curves; nearly all actives have a fitted effect of over 45% in size
Target sequence (P07954 whole entry, looked up): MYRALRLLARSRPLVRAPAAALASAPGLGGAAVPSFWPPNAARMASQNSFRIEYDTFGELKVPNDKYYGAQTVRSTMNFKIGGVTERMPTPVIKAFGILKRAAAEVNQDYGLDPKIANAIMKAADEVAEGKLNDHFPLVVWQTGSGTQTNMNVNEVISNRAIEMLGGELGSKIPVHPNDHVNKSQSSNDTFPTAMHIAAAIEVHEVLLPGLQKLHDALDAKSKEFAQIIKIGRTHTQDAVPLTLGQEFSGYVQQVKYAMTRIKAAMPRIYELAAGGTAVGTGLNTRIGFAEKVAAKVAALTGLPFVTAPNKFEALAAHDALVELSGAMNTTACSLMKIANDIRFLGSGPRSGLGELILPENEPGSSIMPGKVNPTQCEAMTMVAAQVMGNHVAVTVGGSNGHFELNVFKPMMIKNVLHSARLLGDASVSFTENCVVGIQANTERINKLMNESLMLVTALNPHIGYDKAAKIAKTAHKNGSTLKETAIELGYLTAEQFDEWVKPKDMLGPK
PTAP-TSG101 blk – inhibitors of HIV-1 PTAP binding to human TSG101, validation | Potency, µM (titrated, usually from 115 µM), hits mostly inhibitors | 44,000 tested, under 10 active | Fluorescence polarization, FITC-PTAP peptide/Tsg101, 20 min | Q99816
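Read-out is FITC fluorescence polarization. Compounds were added to Tsg101 binding domain (10 uM final), then FITC-PTAP peptide (50 nM final), 20 min at r.t. Total S+P intensity flags fluorescent compounds.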
NTMT1 inhibitor – inhibitors of human N-terminal methyltransferase NTMT1. NTMT1 MTase-Glo SAH luminescence, purified enzyme. Potency, µM (titrated, usually from 114 µM), usual class: inhibitors. Q9BV86. 2.5% of 59,000 active; also: nearly all actives have a fitted effect of over 65% in size
B2AR arrestin ag – ADRB2 beta-arrestin recruitment. P07550. HTLA Tango cells, beta-arrestin recruitment, luciferase luminescence, 18 h. Potency, µM (titrated, usually from 46.1 µM), usual class: activators. 44,000 tested, under 10 active
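Tango cells (recombinant beta2-AR, beta-arrestin, tTA-driven luciferase), 1500/well in DMEM 1% FBS, treated 18 h at 37 °C with compounds up to 46 µM; luciferin mix added, luminescence read after 15 min; %activity curves fitted and curve-classed.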
GALC G270D act – raises human GALC G270D mutant activity in cells; 0.1% of 45,000 active; 145M-Twi-hGALC-G270D cells (Twitcher mouse brain line with human GALC G270D), HMU-beta-Gal fluorescence, 48 h; Potency, µM (doses to about 57.5 µM), actives largely listed as activators; P54803; also: nearly all actives have a fitted effect of over 65% in size
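Fluorescence readout: HMU-β-gal cleavage by mutant GALC (0.1 mM final, citrate/phosphate pH 5.2 with 1 mg/mL taurocholate), stopped with carbonate/bicarbonate plus Triton X-100. Cells: murine Twitcher 145M-Twi expressing human G270D GALC; qHTS for activators.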
GALK inh – GALK (human) enzyme inhibition; P51570; AID 1347072; Potency, µM (doses to about 57.5 µM), most hits filed as inhibitors; recombinant GALK, Kinase-Glo ATP luminescence, 1 h; 44,000 tested, under 10 active
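Reactions with and without enzyme served as controls. GALK at 5 nM phosphorylates 100 uM galactose using 35 uM ATP (HEPES pH 8.0, Mg2+) for 1 h at RT, with luminescence read 10 min after adding Kinase-Glo Plus.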
DYRK1A KinaseGlo – inhibitors of human DYRK1A kinase; 80% of 100 active; Potency, µM (top dose mostly 76.9 µM), usual class: inhibitors; shares compounds with NTMT1 inhibitor; AID 2705; recombinant DYRK1A, Kinase-Glo ATP depletion luminescence
CLK4 inh – confirmation of human CLK4 kinase inhibitors, SAR round 2. shares compounds with NTMT1 inhibitor. recombinant Clk4, Kinase-Glo ATP luminescence, 4.5 h. Potency, µM (highest dose often 76.9 µM), usual class: inhibitors. 90% of 90 active
USP2 K63 confirm – confirmation of human USP2a inhibitors with K63 diubiquitin substrate | USP2 cleavage of DiUb K63-3IQF, fluorescence kinetic | shares compounds with NTMT1 inhibitor | 80% of 30 active | Potency, µM (series often up to 57.5 µM), most hits filed as inhibitors
Casp6 counter – selectivity of USP2a inhibitors: human caspase-6 inhibition; Caspase 6 enzyme, Caspase-Glo 6 luminescence; activity change, negative = inhibition, % at 46.1 µM; shares compounds with NTMT1 inhibitor; 30 tested, under 10 active; AID 652277
NNMT inh – blocks human NNMT methyltransferase. 10% of 120 active. NNMT MTase-Glo luminescence, SAH detection. Potency, µM (titrated, usually from 57.1 µM), actives largely listed as inhibitors. shares compounds with NTMT1 inhibitor
Of the large screens only hits and unclear results are named; the others gave an inactive call (follow-up assays come after a bar, where shown). Calls follow the shape of the dose curve; as a rule, active = well fitted curve in the direction sought with a large enough effect; inconclusive = small, poorly fitted or top-dose-only effect, or another doubt; inactive = no such curve, though single readings can be large; an effect the other way counts as inactive or inconclusive.

Cc1oc(-c2ccc(Cl)cc2)nc1CS(=O)CC(=O)NCc1ccc(Cl)cc1 (stereo unspecified)	none
CC(C)(C)NCc1cc(Nc2ccnc3cc(Cl)ccc23)c2c(c1O)CCCC2	none (no result: PTAP-TSG101 blk, B2AR arrestin ag, GALC G270D act, GALK inh)
O=c1nc(-c2ccccn2)sc2ccccc12	NTMT1 inhibitor 20µM (no result: PTAP-TSG101 blk, B2AR arrestin ag, GALC G270D act, GALK inh) | NNMT inh inconclusive
CN(CC[C@@H](Oc1ccc(C(F)(F)F)cc1)c1ccccc1)CC(=O)O	none (no result: PTAP-TSG101 blk, NTMT1 inhibitor, B2AR arrestin ag, GALC G270D act, GALK inh)
CCn1cnc(CCN(C)c2ncnc3ccc(-c4ccc5c(c4)OCO5)cc23)c1	none (no result: FH mod, PTAP-TSG101 blk, NTMT1 inhibitor, B2AR arrestin ag, GALC G270D act, GALK inh) | DYRK1A KinaseGlo 8.2µM
CCN(CC)CCOc1ccc(C(=C(Cl)c2ccccc2)c2ccccc2)cc1	none (no result: PTAP-TSG101 blk, B2AR arrestin ag, GALC G270D act, GALK inh)
CC(=O)Nc1ccc(NC(=O)C2CCN(c3cnccn3)CC2)cc1	NTMT1 inhibitor inconclusive, GALK inh inconclusive
O=C(CNS(=O)(=O)c1cccs1)N1CCN(c2cccc(C(F)(F)F)c2)CC1	none
O=S(=O)(Nc1nccs1)c1ccc(Nc2nc(-c3ccccc3)cs2)cc1	none (no result: FH mod, PTAP-TSG101 blk, B2AR arrestin ag, GALC G270D act, GALK inh)
CC(=O)Nc1ccc(S(=O)(=O)Nc2nccs2)cc1	none (no result: FH mod, PTAP-TSG101 blk, B2AR arrestin ag, GALC G270D act, GALK inh) | USP2 K63 confirm inactive | Casp6 counter inactive
O=C(Nc1ccc(S(=O)(=O)Nc2nccs2)cc1)c1cc(-c2ccccc2)nc2ccccc12	FH mod inconclusive (no result: PTAP-TSG101 blk, B2AR arrestin ag, GALC G270D act, GALK inh) | USP2 K63 confirm 1.7µM | Casp6 counter inactive
Cc1nc2c(c(C)nn2-c2ccccc2)c(C)c1CCC(=O)NCCc1ccccc1	none
Cc1[nH]c(/C=C2\C(=O)Nc3ccc(F)cc32)c(C)c1C(=O)NC[C@H](O)CN1CCOCC1	NTMT1 inhibitor inconclusive (no result: PTAP-TSG101 blk, B2AR arrestin ag, GALC G270D act, GALK inh)
COc1cc(-c2cccc(O)c2)cc2c1OCO2	none (no result: PTAP-TSG101 blk, B2AR arrestin ag, GALC G270D act, GALK inh)
CS(=O)(=O)CCNCc1ccc(-c2ccc3ncnc(Nc4ccc(OCc5cccc(F)c5)c(Cl)c4)c3c2)o1	none (no result: PTAP-TSG101 blk, B2AR arrestin ag, GALK inh) | CLK4 inh inactive
CCn1cc2nc(SCc3cccc(C(F)(F)F)c3)n(Cc3ccc(Cl)cc3)c(=O)c2n1	FH mod inconclusive
CC(=O)c1c(OCCN2CCCCC2)c(OCCC(C)c2ccc(F)cc2)c2oc(C)nc2c1C (stereo unspecified)	NTMT1 inhibitor inconclusive (no result: PTAP-TSG101 blk, B2AR arrestin ag, GALC G270D act, GALK inh) | NNMT inh inconclusive
CC(C)c1cc(C(=O)N2Cc3ccc(CN4CCN(C)CC4)cc3C2)c(O)cc1O	none (no result: PTAP-TSG101 blk, B2AR arrestin ag, GALC G270D act, GALK inh)
Cc1nc(C(C)N(C)c2ncnc3ccc(-c4ccc5c(c4)OCO5)cc23)cs1 (stereo unspecified)	none (no result: FH mod, PTAP-TSG101 blk, B2AR arrestin ag, GALC G270D act, GALK inh) | CLK4 inh 29µM
